Laboratory results published in PMC4552634, “A New Set of Chemical Starting Points with Plasmodium falciparum Transmission-Blocking Potential for Antimalarial Drug Discovery” (PLoS ONE, 2015).
The whole screen tested about 13,000 compounds, of which about 3,200 (25%) showed an effect of 50% or more. This is one part of the list.

system: P. falciparum stage V gametocytes; parameters: BacTiter-Glo ATP luminescence viability of purified stage V gametocytes in 384-well plates, per cent inhibition versus DMSO; settings: 48 h, 5 µM; inhibitor

Row | SMILES | % Inhibition [%]
1 | Cc1cccc2nc(-c3ccc(-c4cccc(CNCC5CCCO5)c4)cc3)[nH]c12.O=C(O)C(F)(F)F (stereo not shown) [TCMDC-133098] | -5.371
2 | CCn1c(-c2nonc2N)nc2c(-c3cccc(NC(=O)Nc4ccc5c(c4)CCC5)c3)ncc(OCCCN)c21 [TCMDC-136191] | 95.55
3 | CCOc1cc(O)c(-c2nc(N)ncc2-c2ccc3c(c2)OCCO3)cc1CC [TCMDC-125234] | 11.3
4 | CS(=O)(=O)c1ccccc1CNC(=O)c1ccc(-c2ccc(-c3nc4cc(C(F)(F)F)ccc4[nH]3)s2)cc1 [TCMDC-132507] | 9.09
5 | Oc1ccc(CCNc2nc(NCCCOc3cc(CN4CCCCC4)ccc3F)nc(N3CCNCC3)n2)cc1 [TCMDC-134044] | 66.8
6 | COc1ccc(NC(=O)c2c(NC(=O)c3cccs3)sc3c2CCCC3)cc1 [TCMDC-125745] | -21.48
7 | CN1CCN(c2cc(-c3cccc(C(F)(F)F)c3)nc(-c3ccncc3)n2)CC1 [TCMDC-125413] | 29.7
8 | Cc1c(-c2ccc3c(c2)C(NCCCN2CCCCC2)CC3)cnc(N)c1C (stereo not shown) [TCMDC-138320] | 53.54
9 | CN(C)CCCNCc1ccc(-c2ccc(C(F)(F)F)cc2)cc1 [TCMDC-140011] | 92.27
10 | COc1ccc2nccc([C@@H](O)CN3CCC(NC(=O)c4ccc(C5(C(F)(F)F)N=N5)cc4)CC3)c2c1 [TCMDC-141324] | -7.709
11 | COc1cccc(-c2ccc3ccnc(N)c3c2)c1 [TCMDC-133361] | 60.33
12 | Cn1nc(C(F)(F)F)cc1-c1ccc(C(=O)NC2CCC(CN3CCC(c4c[nH]c5ccccc45)CC3)CC2)s1 (stereo not shown) [TCMDC-140355] | 118.2
13 | COc1ccc2nccc([C@@H](O)CN3CCC(NCc4cnc5c(c4)NC(=O)CS5)CC3)c2c1 [TCMDC-141230] | 6.568
14 | Cc1ccccc1C1CCN(c2ccc(C(=O)Nc3ccccc3)cn2)CC1 [TCMDC-134584] | 3.597
15 | COc1ccc2ncc(F)c(CCN3C4CCC3CC(NCc3ccc5c(c3)OCCO5)C4)c2n1 (stereo not shown) [TCMDC-135638] | 37.56
16 | Cc1cc(OCC2CCCO2)c2cc(NC(=O)C(=O)Nc3ccc4nc(C)cc(OCC5CCCO5)c4c3)ccc2n1 (stereo not drawn) [TCMDC-139970] | -0.178
17 | CC(=O)c1c(Cc2cccc(C(F)(F)F)c2)c[nH]c1C [TCMDC-124434] | -10.65
18 | CC(C)N1CCC(N(Cc2ccc(-c3ccc(C(F)(F)F)cc3)cc2)C(=O)Cn2c(CCc3cccc(F)c3F)cc(=O)c3ccccc32)CC1 [TCMDC-141141] | 111.4
19 | Cc1cccc2[nH]c(-c3ccc(-c4ccc(NC(=O)NCc5ccc(F)cc5)cc4)cc3)nc12 [TCMDC-133302] | 17.3
20 | CN1CCC(C(=O)Nc2cccc(-c3ccc(-c4nc5ccc(C(F)(F)F)cc5[nH]4)cc3)c2)CC1 [TCMDC-132190] | 21.59
21 | COc1ccc(CCNCCCCCCNCCc2ccc(Cl)cc2)c(Cl)c1OC [TCMDC-131272] | 114.1
22 | CCCCNCc1ccc(-c2nc(CN(Cc3ccc(Cl)c(Cl)c3)C(=O)CN(C)C)cs2)cc1 [TCMDC-141703] | 68.39
23 | Cc1cc(NCCCCCCCCNc2cc(C)nc3ccccc23)c2ccccc2n1 [TCMDC-137746] | 113.6

Row | SMILES | % Inhibition [%]
24 | O=c1[nH]nc(-c2ccc(N3CCCC3)c([N+](=O)[O-])c2)c2ccccc12 [TCMDC-123666] | 91.56
25 | Cc1cc(F)ccc1-c1nc(Nc2ccncc2)c2ccn(C)c2n1 [TCMDC-141231] | -13.59
26 | NC(=O)c1cccc(C(=O)Nc2cccc(-c3ccc(-c4nc5ccccc5[nH]4)s3)c2)c1 [TCMDC-132195] | 9.45
27 | c1cc(C2=N[C@H]3CCCC[C@@H]3N2)ccc1OCCCOc1ccc(C2=N[C@@H]3CCCC[C@H]3N2)cc1 [TCMDC-137803] | 109.5
28 | CCOc1cc2c(cc1OCC)C(c1cc(OC)c(O)cc1Cl)NCC2 (stereo not shown) [TCMDC-124488] | -19.03
29 | CCOC(=O)NOC(C(=O)O)c1ccccc1 (stereo not drawn) [TCMDC-131406] | -4.765
30 | O=C(Nc1cccc(-c2ccc(-c3nc4ccccc4[nH]3)cc2)c1)Nc1ccc(F)c(F)c1F [TCMDC-133230] | -14.97
31 | COc1ccc2ncc(F)c([C@@H](O)CN3CCC(NCc4cc5c(cn4)OCCO5)CC3)c2c1 [TCMDC-135379] | 9.097
32 | N#Cc1cccc(Nc2nccc(NCC(O)c3ccc(C(F)(F)F)cc3)n2)c1 (stereo not shown) [TCMDC-136590] | 5.433
33 | CN(C)Cc1cccc(-c2cnc(N)c(-c3nc4ccc(S(C)(=O)=O)cc4[nH]3)c2)c1 [TCMDC-133721] | 43.08
34 | CCn1cc2c3c(cc(C(=O)N[C@@H](Cc4ccccc4)[C@H](O)CNCc4cccc(OC)c4)cc31)N(C)S(=O)(=O)CC2 [TCMDC-135784] | 29.74
35 | O=C(Nc1cc(Cl)cc(Cl)c1)c1cnn(-c2ccc(F)cc2)c1C1CCNCC1 [TCMDC-124410] | 50.02
36 | O=C(Nc1cccc(F)c1)NC1CCN(c2ccnc3cc(Cl)ccc23)CC1 [TCMDC-133569] | -8.116
37 | FC(F)(F)c1ccc2c(C=Cc3ccncc3)c[nH]c2c1 [TCMDC-137257] | 12.06
38 | CCN=C1NC2=C(CC(C(C)(C)C)CC2)C2(CCC(C(C)(C)C)CC2)S1 (stereo not shown) [TCMDC-131288] | 95.02
39 | COc1ccc(NS(=O)(=O)c2ccccc2Br)cc1N1CCN(C)CC1 [TCMDC-139092] | -23.57
40 | Cc1cc(C(=O)Nc2ccc3c(c2)CCN3C2CCN(Cc3ccc4nsnc4c3)C2)no1 (stereo not drawn) [TCMDC-135076] | -30.56
41 | Cc1ccc(C(=O)Nc2ccc(F)c(F)c2F)cc1S(=O)(=O)N1CCCCC1 [TCMDC-124324] | 19.7
42 | Cc1cc(N2CCOCC2)nc2ccc(NC(=O)c3cccc([N+](=O)[O-])c3)cc12 [TCMDC-123601] | 0.6281
43 | COc1ccc2nccc([C@@H](O)CN3CCC(NCCOc4cccc(F)c4F)CC3)c2c1 [TCMDC-140644] | 24.45
44 | CCCNCc1ccc(-c2ccc(CN(CCOC)C(=O)Cc3cccnc3)cc2)nc1 [TCMDC-141528] | 108.8
45 | CC(C)CCNC(=N)Nc1ccc(OCCCCCOc2ccc(NC(=N)NCCC(C)C)cc2)cc1 [TCMDC-137614] | 113.6
46 | O=C(Nc1ccc(N2CCCCC2)c(Cl)c1)c1ccc(Br)o1 [TCMDC-124350] | 9.025

Row | SMILES | % Inhibition [%]
47 | CS(=O)(=O)CCNCc1cc(-c2cc3ncnc(Nc4ccc(OCc5cccc(F)c5)c(Cl)c4)c3s2)cs1 [TCMDC-138726] | -0.4482
48 | CSc1ccc2ccccc2c1CCNCCCCNCCc1c(SC)ccc2ccccc12 [TCMDC-137763] | 109.4
49 | CC(C)(CN)c1cc(-c2ccc(Cl)c(O)c2)c(-c2ccncc2)o1 [TCMDC-141334] | -68.46
50 | COc1ccc(CNCc2ccc(-c3ccc(-c4nc5cc(C(F)(F)F)ccc5[nH]4)s3)cc2)cc1.O=C(O)C(F)(F)F [TCMDC-132719] | -32.49
51 | COc1ccc(-c2ccc([N+](=O)[O-])cc2C(=O)NCC(C)Oc2ccc(C(F)(F)F)cc2)cc1 (stereo not shown) [TCMDC-132304] | 94.55
52 | Cc1cc(NC(=O)NCCN2CCC(NS(=O)(=O)c3ccc(C(F)(F)F)cc3)C2)c2ccccc2n1 (stereo not shown) [TCMDC-136140] | 44.51
53 | O=C(NCc1ccc(S(=O)(=O)N2CCC(CN3CCC(c4c[nH]c5ccccc45)CC3)CC2)s1)c1ccccc1 [TCMDC-140170] | 48.92
54 | NC(N)=Nc1nc(-c2cccc(NC(=O)NCC(c3ccccc3)c3ccccc3)c2)cs1 [TCMDC-139555] | -30.72
55 | CCN(CCCN1CCCCC1)c1cc(C)nc(Nc2cccc(OC(F)(F)F)c2)n1 [TCMDC-132429] | -20.04
56 | N#Cc1ccc(NC(=O)Nc2ccc3c(c2)CCN(C2CCC2)CC3)cc1 [TCMDC-135861] | 25.77
57 | N=C(N)c1cccc(-c2cc(-c3cccc(C(=N)N)c3)on2)c1 [TCMDC-137789] | 11.2
58 | CC1CC(C)CN(CCCNc2ccc(C(=O)Nc3ccc(C(F)(F)F)cc3)cc2[N+](=O)[O-])C1 (stereo not shown) [TCMDC-125680] | 38.66
59 | Cn1nccc1C(=O)NCCNCc1cccc(-c2ccc(-c3nc4cc(C(F)(F)F)ccc4[nH]3)s2)c1.O=C(O)C(F)(F)F [TCMDC-133010] | 8.568
60 | Cn1nc(-c2cccc(CNCc3ccccc3)c2)c2cnc(NC3CCCC3)nc21 [TCMDC-134839] | -3.994
61 | CC(C)(C)c1ccc(NC(=O)c2cccc(CN3CCCN(Cc4cccc(C#N)c4)CC3)c2)cc1 [TCMDC-135981] | -19.29
62 | O=C(Nc1ccc(-c2cccc(-c3nc4ccccc4[nH]3)c2)cc1)Nc1ccsc1 [TCMDC-133220] | 7.696
63 | CC(C)CC(=O)N1CCNC[C@@H]1C(=O)NCCSCc1c(F)cccc1Cl [TCMDC-141243] | -23.04
64 | Cc1cccc(CNc2nc(C)cc(N[C@@H](Cc3ccccc3)C(=O)NCc3cccc(F)c3)n2)c1 [TCMDC-134887] | 21.53
65 | CC(C)Nc1cc(C(=O)N[C@@H](Cc2ccccc2)[C@H](O)CNC2CCOCC2)c(F)c(N2CCCCS2(=O)=O)c1 [TCMDC-135541] | -18.96
66 | Cc1cc(CNCCCCCCCNCc2ccc(-c3ccccc3)cc2)ccc1O [TCMDC-140415] | 101
67 | CCOC(=O)N1NC(=O)N(c2ccccc2)C1(c1ccccc1)c1ccccc1 [TCMDC-142002] | -11.41
